TEAD-YAP inh: TEAD-YAP interaction inhibition, primary screen, TEAD-YAP interaction inhibitor project, luminescence, HEK-TIYL cells | inhibition, % at 9.12 µM | 640,000 compounds, 1.4% hits | TEAD-Gal4/YAP UAS-luciferase luminescence; in the data active = inhibition above about 32%;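 also: 0% = median of test compound wells and 100% = reference inhibitor wells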
GPR151 ag: activators of human GPR151, primary screen, cell-based, PathHunter beta-arrestin, luminescence; PathHunter beta-arrestin GPR151 cells; activation, % at 11.2 µM; 650,000 compounds, 1% hits; in the data active = activation above about 4.9%;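 also: 0% = median of compound wells and 100% = cells with positive control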
FBW7 act: FBW7 E3 ligase activators, primary screen, biochemical, AlphaScreen, human; F-box/WD repeat-containing protein 7 (Homo sapiens), Q969H0; AlphaScreen FBW7–phospho-cyclin E peptide binding, activator screen; normalized activity (activation), % at 26.1 µM; 650,000 compounds, 0.13% hits; AID 1259310, 2017; in the data active = normalized activity above about 1.9%;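 also: purified mutant Fbw7 with reduced substrate affinity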
Target sequence (Q969H0 whole entry, looked up): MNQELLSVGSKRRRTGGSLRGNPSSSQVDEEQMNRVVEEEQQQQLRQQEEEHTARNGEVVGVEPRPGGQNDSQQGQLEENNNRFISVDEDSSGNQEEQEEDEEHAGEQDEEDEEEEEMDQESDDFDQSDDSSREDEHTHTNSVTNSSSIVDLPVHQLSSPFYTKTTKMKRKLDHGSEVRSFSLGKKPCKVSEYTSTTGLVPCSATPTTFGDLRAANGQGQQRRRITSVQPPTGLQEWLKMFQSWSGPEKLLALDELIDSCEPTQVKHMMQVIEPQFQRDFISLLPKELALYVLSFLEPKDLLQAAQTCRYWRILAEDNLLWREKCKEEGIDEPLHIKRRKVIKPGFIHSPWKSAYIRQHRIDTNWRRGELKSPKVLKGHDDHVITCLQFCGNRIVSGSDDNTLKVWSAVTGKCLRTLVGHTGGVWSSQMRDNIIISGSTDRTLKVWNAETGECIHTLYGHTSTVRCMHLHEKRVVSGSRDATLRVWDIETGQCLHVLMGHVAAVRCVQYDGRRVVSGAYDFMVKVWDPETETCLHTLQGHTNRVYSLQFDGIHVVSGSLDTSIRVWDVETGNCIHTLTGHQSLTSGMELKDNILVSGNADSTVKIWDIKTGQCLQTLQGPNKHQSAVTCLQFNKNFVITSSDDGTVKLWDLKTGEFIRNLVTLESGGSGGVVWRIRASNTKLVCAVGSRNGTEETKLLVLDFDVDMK
MITF inh: MITF inhibitors, primary screen, biochemical, AlphaScreen, human | AID 1259374, 2018 | 650,000 compounds, 0.91% hits | inhibition, % at 2.6 µM | Microphthalmia-associated transcription factor (Homo sapiens), O75030 | AlphaScreen MITF homodimerization, bead proximity signal; in the data active = inhibition above about 50%;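 also: 0% = vehicle wells with protein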
* marks the source's active call; other numbers are inactive results. Most compounds without a hit are left out; they make up all but 3.5% or so of the library.

SMILES	TEAD-YAP inh	GPR151 ag	FBW7 act	MITF inh
O=C(/C=C/c1ccccc1)OCCN1CCOCC1	0	0	1	9
c1ccc2c(c1)CCN(c1nccc(Nc3ccc(N4CCOCC4)cc3)n1)C2	41*	1	0	7
COc1ccc(CNc2nc(Nc3ccc(N4CCOCC4)cc3)nc3cc(OC)c(OC)cc23)cc1	-8	0	0	8
COc1cc(S(=O)(=O)NCc2ccncc2)ccc1Cl	40*	3	0	17
COc1c(Cl)cc(C(=O)NN)cc1Cl	56*	-1	0	6
O=C(N/N=C/c1cc(Br)ccc1O)c1ccc(O)cc1O	72*	0	-1	22
CCN(CC)c1ccc(NC(=O)Cc2ccc(OC)c(OC)c2)cc1	20	0	0	9
Cc1ccc(N2C(=O)CC(Sc3nc(C)cc(C(F)(F)F)c3C#N)C2=O)cc1 (stereo not given)	-10	-3	0	18
Nc1ccc2oc(-c3ccc(F)cc3Cl)nc2c1	37*	-5	0	-2
COc1cccc(-c2nc3cnccn3c2NCc2ccco2)c1OC	4	0	0	-2
COc1cc(C(=O)N2N=C(c3ccc4ccccc4c3)CC2c2ccccc2)cc(OC)c1OC (stereo not given)	1	0	0	18
O=C1OC(c2cccc(F)c2)=N/C1=C\c1ccccc1	36*	-7	0	-3
COc1ccc(NC(=S)N2CCCCC2C)c(OC)c1 (stereo not given)	4	0	0	23
C=CCCCCCCCCC(=O)O.C=CCCCCCCCCC(=O)O.[Zn+2]	7	-1	0	-1
COc1ccc(-c2nc(Nc3ccccc3OC)sc2CC(=O)O)cc1	51*	2	0	8
O=C(Nc1ccccc1O)c1ccc(N2C(=O)C3C4C=CC(C4)C3C2=O)cc1 (stereo not given)	-126	1	0	-2
C/C(=C\c1ccccc1)c1nc2c(=O)n(C)c(=O)nc-2n(C)n1	34*	-4	0	-8
O=C(N/N=C/c1cc(Cl)ccc1O)C(=O)Nc1ccccc1OC(F)(F)C(F)F	79*	1	0	-6
COCCNC(=O)Cc1ccc(NC(=O)C2CC(=O)N(c3ccccc3)C2)cc1 (stereo not given)	-7	0	0	29
CC1CN(CCNC(=O)Cc2ccc3c(c2)OCO3)Cc2ccccc2O1 (stereo not given)	3	-1	0	5
CCOC(=O)C(=CNc1ccccc1C(N)=O)C(=O)OCC	8	-1	0	0
Fc1cccc(CSc2nc3ccccc3c3nc(-c4ccccc4)nn23)c1	-11	0	0	-4
Cc1ccc(S(=O)(=O)C(CNC(=O)C(C)C)c2cccs2)cc1 (stereo not given)	1	-1	0	-8
COc1ccc(NC(=O)NC(=O)c2c(Cl)ccc(Cl)c2OC)cc1	38*	-2	0	-1
O=C(CCNS(=O)(=O)c1ccc(F)cc1)N1CCCC1	1	-1	0	11
SMILES	TEAD-YAP inh	GPR151 ag	FBW7 act	MITF inh
OCCC1CCCCN1c1ccnc2c(-c3cccc(C(F)(F)F)c3)cnn12 (stereo not given)	55*	-2	0	-7
CN1CCN(C2=NC(=O)/C(=C\c3ccccc3)S2)CC1	7	0	0	19
COc1cccc2c(C)cc(N3CCN(C)CC3)nc12	-6	0	1.9*	16
Nc1nc2ccccc2n1C(=O)c1ccc(F)cc1	52*	-5	0	1
CC1=NN(c2nc3ccccc3s2)C(=O)/C1=C\N(C)C	68*	-9	0	9
CNC(=O)c1ccccc1Nc1cc(Nc2ccc3c(c2)CC(=O)N3)ncc1C(F)(F)F	51*	0	0	16
Cc1[nH]n(-c2ccccc2)c(=O)c1C(=O)c1ccc(Cl)cc1	61*	-1	0	-3
OC(COCc1ccccc1F)CN1CCN(c2ccccc2)CC1 (stereo not given)	-1	1	0	4
Cc1ccc(-c2nc(N)sc2-c2ccc([N+](=O)[O-])cc2)cc1	37*	1	0	11
Cc1ccc(S(=O)(=O)N(C)C2=NS(=O)(=O)c3ccccc32)cc1	11	-1	0	2
CCCOc1ccc(-c2cn3ccccc3n2)cc1	79*	-8	0	0
Cc1sc2nc(C3CCCN(C(=O)Cc4ccc(F)cc4)C3)[nH]c(=O)c2c1C (stereo not given)	-6	0	0	4
CC(C)C(=O)NC(=O)COC(=O)/C=C/c1cccc(F)c1	7	0	0	-1
c1cnc(Nc2nc3ncnc(Nc4ccc(N5CCOCC5)cc4)c3[nH]2)nc1	53*	-2	0	17
O=C(CSc1nnc2c(n1)[nH]c1ccccc12)Nc1ccc(Cl)cn1	57*	0	0	6
O=C1CC(C23CC4CC(CC(C4)C2)C3)=NN1c1ccccc1	33*	2	0	15
COc1ccc(NC(=O)c2ccc(Br)cc2)c2cccnc12	5	-1	0	24
COc1ccc(OCC(O)Cn2c3ccccc3c3ccccc32)cc1 (stereo not given)	45*	1	0	-2
O=S(=O)(c1ccc(Cl)cc1)N1CCN(Cc2ccc(O)c3ncccc23)CC1	66*	2	-1	4
COc1cc(C2C=C(c3ccc4c(c3)OCO4)Nc3ncnn32)cc(OC)c1OC (stereo not given)	64*	1	0	1
O=C(CSc1nnc(-c2ccccc2)o1)c1ccc2c(c1)OCCO2	-6	-1	0	-9
CC1(C)Cc2nc3sc4c(N5CCNCC5)ncnc4c3cc2CS1	44*	-1	0	15
CCOc1ccc(S(=O)(=O)N2c3ccc(F)cc3CCC2C)c2cccnc12 (stereo not given)	50*	0	0	2
CCN(CC)c1nc(C)nc2sc(C(=O)NC3CCCC(C)C3C)c(C)c12 (stereo not given)	4	1	0	-4
Cc1nc2ccccn2c1-c1csc(N)n1	44*	-1	0	8
SMILES	TEAD-YAP inh	GPR151 ag	FBW7 act	MITF inh
c1ccc2[nH]c(CNc3nc(N4CCC(N5CCOCC5)CC4)nc4c3ncn4-c3ccsc3)nc2c1	54*	0	0	4
O=C(Cn1ccc(=NCc2ccccc2)cc1)c1cccc([N+](=O)[O-])c1	33*	0	0	-32
COc1cc(-c2nc3sc4c(c3c(=O)[nH]2)CCCC4)ccc1OC(=O)c1ccc(Cl)cc1	-2	1	0	-14
COC(=O)Cc1ccc(NC(=O)c2ccc(C(C)(C)C)cc2)cc1	71*	1	0	-11
NC(=O)CSc1nnc(-c2ccncc2)n1-c1cccc(C(F)(F)F)c1	-8	-1	2.6*	-7
O=C(Nc1nc(-c2ccccn2)cs1)c1ccc(Oc2ccccc2)cc1	43*	-1	0	0
